PubChem BioAssay (NCATS)
Inconclusive results are not listed. Activity calls are given as the source filed them. Calls follow the shape of the dose curve; as a rule, active = well fitted curve in the direction sought with a large enough effect; inconclusive = small, poorly fitted or top-dose-only effect, or another doubt; inactive = no such curve, though single readings can be large; an effect the other way counts as inactive or inconclusive.

Assays:
[1] = molecular target: Cellular tumor antigen p53 (Homo sapiens) (UniProt P04637); test: Primary qHTS for small molecule compounds that upregulate eGFP-tagged delta133p53alpha (in N-terminal) cells. (AID 2060322); details: NCI-H358 eGFP-delta133p53alpha fluorescence, 24 h; activation: active compounds read high;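 also: 0% = DMSO vehicle and 100% = reference activator; nearly all actives have a fitted effect of over 75% in size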
How it was run: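 NCI-H358 cells pre-induced 24 h with 10 ng/ml doxycycline to express N-terminal eGFP-delta133p53alpha, then dosed 24 h at 37C without doxycycline; fixed, Hoechst-stained, GFP intensity by laser scanning cytometry, normalized to DMSO (0%) and 57.5 uM 5-azacytidine (100%).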

[2] = molecular target: Aldehyde dehydrogenase, mitochondrial (Homo sapiens) (UniProt P05091); test: qHTS for Inhibitors of the Aldehyde Dehydrogenase Family (ALDH2) Primary screen (AID 2061308); details: ALDH2 enzyme inhibition qHTS, 1536-well; series mostly up to 56 µM;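 also: plate controls were vehicle for no effect and reference inhibitor for full effect; nearly all actives have a fitted effect of over 55% in size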
[3] = molecular target: Retinaldehyde dehydrogenase 3 (Homo sapiens) (UniProt P47895); test: qHTS for Inhibitors of the Aldehyde Dehydrogenase Family (ALDH1A3) Primary screen (AID 2061315); details: ALDH inhibition qHTS; series mostly up to 56 µM;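 also: plate controls were DMSO vehicle for no effect and reference inhibitor for full effect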

Sequence of Cellular tumor antigen p53 (Homo sapiens) (P04637 whole entry, looked up): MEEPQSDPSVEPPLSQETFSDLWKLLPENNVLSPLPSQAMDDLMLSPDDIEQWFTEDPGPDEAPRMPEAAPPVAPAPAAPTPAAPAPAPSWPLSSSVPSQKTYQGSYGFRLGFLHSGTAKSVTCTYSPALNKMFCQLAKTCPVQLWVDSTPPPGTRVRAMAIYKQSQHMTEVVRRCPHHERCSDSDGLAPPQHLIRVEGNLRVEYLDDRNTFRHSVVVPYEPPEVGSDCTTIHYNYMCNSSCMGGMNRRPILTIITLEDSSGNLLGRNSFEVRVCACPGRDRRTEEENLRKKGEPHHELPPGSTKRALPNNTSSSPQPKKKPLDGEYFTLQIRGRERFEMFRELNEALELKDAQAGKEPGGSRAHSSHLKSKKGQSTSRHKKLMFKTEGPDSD

C=C(COC(=O)C(C)C)C1Oc2cc(C(C)=O)ccc2C1OC(=O)C(C)C (stereo unspecified)
inactive: activation [1] 2.29% | Potency [2] | Potency [3]

CCC(C)C(C(=O)O)N1Cc2c(OCC=C(C)C)c(C)c(OC)c(C(=O)O)c2C1=O (stereo unspecified)
inactive: activation [1] 5.34% | Potency [2] | Potency [3]

COc1c(C)c2c(c(O)c1C/C=C(\C)CC/C=C(\C)CCC(=O)O)C(=O)OC2
inactive: activation [1] 6.11% | Potency [2] | Potency [3]

CC1(C)O[C@]23C[C@H]1C[C@H](OC(=O)c1ccoc1)[C@]2(C)[C@@H](OC(=O)c1ccoc1)CCC3(C)O (stereo partly specified)
inactive: activation [1] -5.34% | Potency [2] | Potency [3]

Cc1cc(Cn2cnc3c2CC(C(=O)O)N(C(=O)C(c2ccccc2)c2ccccc2)C3)ccc1N(C)C (stereo unspecified)
inactive: activation [1] -7.64% | Potency [2] | Potency [3]

CC1C(=O)CC2C3CCC(C(=O)O)C12CC3(C)CO (stereo unspecified)
inactive: activation [1] 9.92% | Potency [2] | Potency [3]

C/C(=C\CO[C@@H]1O[C@H](CO[C@H]2OC[C@](O)(CO)[C@H]2O)[C@@H](O)[C@H](O)[C@H]1O)C(C)(C)O
inactive: activation [1] -5.34% | Potency [2] | Potency [3]

CC(=O)O[C@@H]1C[C@@]23C[C@@]24CC[C@H](OC2OC[C@@H](O)[C@H](O)[C@H]2O)C(C)(C)[C@@H]4CC[C@H]3[C@]2(C)CC3OC4(C[C@@H](C)C3[C@@]12C)OCC1(C)OC14 (stereo partly specified)
inactive: activation [1] 13.4% | Potency [2] | Potency [3]

CC(C)OC(=O)N1CCC(Oc2ncnc3c2cnn3-c2ccc(S(C)(=O)=O)cc2F)CC1
inactive: activation [1] 4.3% | Potency [2] | Potency [3]

CCOC(=O)Cn1cccc1-c1nc(-c2ccc(OC)cc2)c(-c2ccc(OC)cc2)s1
inactive: activation [1] 27.6% | Potency [2] | Potency [3]

CC1(C)[C@@H](O[C@H]2O[C@H](C(=O)O)[C@@H](O)[C@H](O)[C@H]2O[C@@H]2O[C@H](C(=O)O)[C@@H](O)[C@H](O)[C@H]2O)CC[C@]2(C)[C@H]3C(=O)C=C4[C@@H]5C[C@@](C)(C(=O)O)CC[C@]5(C)CC[C@@]4(C)[C@]3(C)CC[C@@H]12
inactive: activation [1] -7.67% | Potency [2] | Potency [3]

C=C1C(OC(C)=O)[C@@]23CCC4[C@](C)(C(=O)O)CCC[C@@]4(C)[C@]2(O)CC[C@H]1C3 (stereo partly specified)
inactive: activation [1] 8.93% | Potency [2] | Potency [3]

O=C(CCO[C@@H]1O[C@H](CO)[C@@H](O)[C@H](O)[C@H]1O)c1ccc(O)cc1
inactive: activation [1] -6.87% | Potency [2] | Potency [3]

COc1cc(-c2nc(N[C@H](CO)Cc3ccccc3)ccc2C(=O)NCCOc2ccccc2)cc(OC)c1OC
inactive: activation [1] -11.9% | Potency [2] | Potency [3]

Cc1onc(-c2c(F)cccc2Cl)c1C(=O)N[C@@H]1C(=O)N2[C@@H]1SC(C)(C)[C@@H]2C(=O)O
inactive: activation [1] -1.67% | Potency [2] | Potency [3]

COC(=O)C1=COC(OC2OC(CO)C(O)C(O)C2O)C2C1C=CC2(O)CO (stereo unspecified)
inactive: activation [1] -3.57% | Potency [2] | Potency [3]

Nc1ncnc2c1nc(Cl)n2C1OC2COP(=O)(O)OC2C1O (stereo unspecified)
inactive: activation [1] -12.3% | Potency [2] | Potency [3]

C#CCCCn1cc(-c2cccc3c2N[C@H](C)CC(=O)N3)cn1
inactive: activation [1] 8.93% | Potency [2] | Potency [3]

COc1ccccc1-c1ccc(-c2cn(C(=O)N3CCCCC3Cc3ccccc3)nn2)cc1 (stereo unspecified)
inactive: activation [1] -5% | Potency [2] | Potency [3]

CC(C)(C)c1ccc(C(=O)Nc2cc(Cl)c(Br)cc2C(=O)O)cc1
inactive: activation [1] -3.67% | Potency [2] | Potency [3]

CC1CCC2(C)C(CC(O)C(O)C23CO3)C1(C)CCC1=CC(O)OC1=O (stereo unspecified)
inactive: activation [1] -2.29% | Potency [2] | Potency [3]

CC1CCC2(C)C(CC(O)C(O)C23CO3)C1(C)CCC1=CC(=O)OC1O (stereo unspecified)
inactive: activation [1] -12.2% | Potency [2] | Potency [3]

C=CC(C)(O)CC[C@H]1C(=C)CCC2[C@](C)(C(=O)O)CCC[C@@]21C (stereo partly specified)
inactive: activation [1] 24.1% | Potency [2] | Potency [3]

CC(=O)N[C@@H](C(=O)O[C@H]1CCC(C)(C)[C@@H]2CCC3=C(COC3=O)[C@@]12C)C(C)C
inactive: activation [1] -12.2% | Potency [2] | Potency [3]

COc1cc(C2Oc3c(O)cc(CCCO)cc3C2CO)ccc1O[C@H]1O[C@H](C)[C@@H](O)[C@H](O)[C@@H]1O (stereo partly specified)
inactive: activation [1] -19.1% | Potency [2] | Potency [3]

COc1ccc(NC(=O)C2C[C@H](C)CC[C@H]2C(C)C)cc1 (stereo partly specified)
inactive: activation [1] 5.67% | Potency [2] | Potency [3]

CN[C@H](CC(C)C)C(=O)N[C@H]1C(=O)N[C@@H](CC(N)=O)C(=O)N[C@H]2C(=O)N[C@H]3C(=O)N[C@H](C(=O)N[C@H](C(=O)O)c4cc(O)cc(O)c4-c4cc3ccc4O)[C@H](O[C@H]3C[C@](C)(N)[C@@H](O)[C@H](C)O3)c3ccc(c(Cl)c3)Oc3cc2cc(c3O[C@@H]2O[C@H](CO)[C@@H](O)[C@H](O)[C@H]2O[C@H]2C[C@](C)(NCc3ccc(-c4ccc(Cl)cc4)cc3)[C@@H](O)[C@H](C)O2)Oc2ccc(cc2Cl)[C@H]1O
inactive: activation [1] 27% | Potency [2] | Potency [3]
